Outcome data for 38 molecules are collected here from PubChem BioAssay AID588849 (Broad Institute, 2011).

Potency and affinity values are given separately. Calls of active or inactive are those of the source. Where a call stands in place of a potency, no number is given. No rule for the calls is given here.

This test deals with CAAX prenyl protease 2 (Homo sapiens) (UniProt Q9Y256). Description: human Rce1 protease inhibitors, dose response, biochemical, yeast membranes, quenched-peptide fluorescence, cherry-pick (AID 588849). The settings on record: yeast membrane fractions expressing human Rce1, quenched-peptide fluorescence, 4 h; series mostly up to 10 µM.
CAAX prenyl protease 2 (Homo sapiens), sequence (Q9Y256 whole entry, looked up): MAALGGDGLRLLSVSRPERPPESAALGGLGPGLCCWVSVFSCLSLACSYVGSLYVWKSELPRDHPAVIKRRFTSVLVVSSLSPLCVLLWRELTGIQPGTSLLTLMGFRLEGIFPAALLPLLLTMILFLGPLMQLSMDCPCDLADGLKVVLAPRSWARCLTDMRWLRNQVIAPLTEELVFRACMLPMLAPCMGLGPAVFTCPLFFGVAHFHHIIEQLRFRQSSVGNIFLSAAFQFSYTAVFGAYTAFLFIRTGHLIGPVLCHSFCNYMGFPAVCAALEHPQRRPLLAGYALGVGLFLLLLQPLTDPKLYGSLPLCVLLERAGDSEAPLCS
Turning to `CN1CCN(Cc2c(C(=O)N/N=C/c3cccc(Br)c3)nnn2-c2nonc2N)CC1`, the molecule was called inactive.
Next, `COc1cccc(NC(=O)Nc2cccn(Cc3ccc(C)cc3)c2=O)c1`: “inactive”; `C=CCc1cccc(/C=N/NC(=O)COc2ccc(-n3cnnn3)cc2)c1O`: “inactive”.
In the case of `Cc1ccc(Nc2nc(-c3ccc(S(=O)(=O)N4CCOCC4)cc3)cs2)cc1Cl` it was “inactive”.
Next, `COc1ccc(Cc2nc3ccc(C(=O)N4CCCC4)cc3o2)cc1`: “inactive”; `O=C(COc1ccc2ccc(=O)oc2c1)NCCc1c[nH]c2ccc(F)cc12`: “inactive”; `CCCCNC(=O)c1cc2c(=O)n3cccc(C)c3nc2n(Cc2ccccc2)c1=N`: “inactive”.
On to `COc1ccc(C2c3c(ncn(CCN4CCOCC4)c3=N)Oc3ccc4ccccc4c32)cc1` (stereo not drawn), for which the result was inactive.
Take `CC1(C)CC2CC(C)(CN2S(=O)(=O)c2ccc(N)cc2)C1` (stereo not drawn): the molecule was called inactive.
Next, `CCN(CC)CCCNc1cc(C)nc2cc(-c3cccs3)nn12`: “inactive”; `NC(=O)CCCn1c(C(=O)c2cc(Cl)c(N)c(Cl)c2)c2ccc(C(F)(F)F)cc2[n+]1[O-]`: “inactive”; `C=CCn1c(SCc2ccc(C#N)cc2)nnc1-c1ccc(C)cc1`: “inactive”.
Consider `Cc1cc(C(=O)N/N=C/c2c3ccccc3cc3ccccc23)n[nH]1`, for which the molecule was classed as inactive.
In the case of `c1ccc(-n2cnnc2SCc2cn3cccnc3n2)cc1`, the outcome was inactive.
With `CCCCN(CC)CCNC(=O)c1cc2c(-c3ccc(Cl)cc3)nn(C)c2s1`, the result was inactive.
`CCN(C(=O)COC(=O)c1cc(-c2cccs2)nc2ccccc12)C1CCS(=O)(=O)C1` (stereo not drawn): the call was inactive.
With `O=C(O)CCc1nc2cc(C(F)(F)F)ccc2n(Cc2ccccc2)c1=O`, the outcome was inactive.
Take `O=C(Nc1ccccc1N1CCOCC1)C1CCN(S(=O)(=O)c2ccc(F)cc2)CC1`: the result was inactive.
For the molecule `Cc1cc(N/N=C/c2ccc(O)c(C)c2O)nc(-c2ccccc2O)n1`, the molecule was classed as inactive.
Take `COc1ccc2[nH]c(C(=O)NCCCn3ccnc3)cc2c1`: the result was inactive.
Next, `COC(C/C=C/[C@H](O)[C@@H](C)OCc1ccccc1)OC`: “inactive”.
Take `Cc1cccc2sc(N(CCN(C)C)C(=O)c3ccc4ccccc4c3)nc12`: the molecule was classed as inactive.
Regarding `Cc1cc(Cl)c2oc(C(=O)N3CCN(C(=O)c4ccco4)CC3)c(C)c2c1`, the result was inactive.
For `Cc1ccccc1NS(=O)(=O)c1ccc(C(=O)NCC(c2ccccc2)N(C)C)cc1` (stereo not drawn), the molecule was classed as inactive.
As to `O=C(CSc1n[nH]c(-c2ccc(S(=O)(=O)N3CCCCC3)cc2)n1)Nc1nccs1`, the molecule was called inactive.
On to `CCN(CC)CCCNC(=O)CCc1c(C)n(CC)c2cc(-c3ccccc3OC)nn2c1=O`, for which the outcome was inactive.
For the molecule `CC(=O)C(C)Oc1ccc2c3c(c(=O)oc2c1)CCCC3` (stereo not drawn), the molecule was classed as inactive.
Consider `COc1cc2ccccc2cc1C(=O)N(CCN(C)C)c1nc2ccc(C)cc2s1`, for which the molecule was classed as inactive.
Regarding `CC(C)C(=O)Nc1cccc(NC(=S)NC(=O)C(c2ccccc2)c2ccccc2)c1`, the call was inactive.
On to `COc1ccc(C(CNC(=O)COc2cc(C)c(Cl)c(C)c2)N2CCCCC2)cc1` (stereo not drawn), for which the molecule was called inactive.
In the case of `COc1cccc(-c2nc(C#N)c(N3CCN(C(=O)c4ccco4)CC3)o2)c1`, the result was inactive.
In the case of `Cc1ccc(-c2cc3cccc[n+]3cc2-c2ccc(C)cc2)cc1`, the outcome was inactive.
In the case of `Cc1ccc(C(=O)N/C(=C/c2ccco2)C(=O)Nc2cccc(C(=O)O)c2)cc1` it was “inactive”; in that of `O=C(O/N=C\c1ccc(N2CCCCC2)c([N+](=O)[O-])c1)c1cccc(C(F)(F)F)c1`, “inactive”.
For `c1ccc(-n2nnnc2SCc2cn3cccnc3n2)cc1`, the result was inactive.
On to `C#CCNC(=O)C1=C[C@@H](C2CCCCC2)C[C@@H](OCc2ccc(CO)cc2)O1`, for which the molecule was called inactive.
As to `CC(=O)NC(Cc1c[nH]c2ccccc12)C(=O)O` (stereo not drawn), the molecule was called inactive.
For the molecule `Nc1c(C(=O)NCc2ccccc2)sc2nc(N3CCOCC3)c3c(c12)CCCC3`, the outcome was inactive.
